This is an account of results in PubChem BioAssay (Tox21).

Inconclusive results are not listed. Unmarked numbers belong to inactive results. Calls of active or inactive are those of the source. Unless noted, calls come from the whole dose curve; as a rule, active = well fitted curve in the direction sought with a large enough effect in the repeat runs; inconclusive = weak or mixed curves; inactive = no such curve, though single readings can be large; an effect the other way counts as inactive or inconclusive.

The nature of experiment [1]: qHTS assay to identify small molecule antagonists of the thyroid receptor (TR) signaling pathway - cell viability counter screen (AID 743064). Note: nearly all actives have a fitted effect of over 50% in size. A digest of the protocol: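 In-well cytotoxicity read by CellTiter-Fluor (30 min, 37 C) following 23.5 h exposure of GH3 cells bearing a TRE-luciferase sensor. Compounds were added alongside 1 nM (final) T3 to drive TR transactivation.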
(In general: Quantitative high-throughput screening tests each substance at several concentrations.)

For experiment [2], the system named is thyroid hormone receptor (rat, GH3 cells). Kind of experiment: qHTS assay to identify small molecule agonists of the thyroid receptor (TR) signaling pathway (AID 743066; calls by dose curve; note: potency is the fitted concentration of half-maximal effect).
The target of experiment [3] is Estrogen receptor (Homo sapiens) (UniProt P03372). In words: qHTS assay to identify small molecule agonists of the estrogen receptor alpha (ER-alpha) signaling pathway (AID 743075; calls by dose curve;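 note: HEK293 GripTite cells with ER-alpha and UAS-driven beta-lactamase reporter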).
A short description of experiment [4]: qHTS assay to identify small molecule antagonists of the estrogen receptor alpha (ER-alpha) signaling pathway using the BG1 cell line (AID 743080; calls by dose curve;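 note: BG1 cells stimulated with 17beta-estradiol alongside compound; series mostly up to about 70 µM; nearly all actives have a fitted effect of over 25% in size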). Summed up:
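BG1Luc4E2, endogenous ER-alpha, 4xERE-luc; 5 d charcoal-stripped FBS, phenol red free; 24 h plating; cpd + 17beta-estradiol 21.5 h, 37 C/5% CO2; CellTiter-Fluor viability 30 min, then ONE-Glo luciferase 30 min RT.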

Experiment [5] is described as follows: qHTS assay to identify small molecule antagonists of the estrogen receptor alpha (ER-alpha) signaling pathway using the BG1 cell line - cell viability counter screen (AID 743081).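 Note: compound given together with 17beta-estradiol as the ER stimulus; series mostly up to about 70 µM; nearly all actives have a fitted effect of over 45% in size.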
In experiment [6] the target is Estrogen receptor (Homo sapiens) (UniProt P03372). In words: qHTS assay to identify small molecule antagonists of the estrogen receptor alpha (ER-alpha) signaling pathway (AID 743069; active = well fitted curve in the direction sought with a large enough effect in the signal ratio in the repeat runs, not every such curve was filed as active; the % refers to the signal ratio). Summed up:
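Antagonist mode: compounds in DMSO were co-added with 17beta-estradiol to ER-alpha-bla HEK293 cells (2% charcoal-stripped serum) and left 18 h at 37C. Reporter inhibition was measured as FRET fluorescence after 2 h LiveBLAzer substrate at room temperature.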

The nature of experiment [7]: qHTS assay to identify small molecule antagonists of the estrogen receptor alpha (ER-alpha) signaling pathway - cell viability counter screen (AID 743074; calls by dose curve;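 note: HEK293 cells carrying ER-alpha-UAS-bla reporter stimulated with 17beta-estradiol; nearly all actives have a fitted effect of over 45% in size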; note: potency is the fitted concentration of half-maximal effect).
Experiment [8] deals with Estrogen receptor (Homo sapiens) (UniProt P03372). Kind of experiment: qHTS assay to identify small molecule agonists of the estrogen receptor alpha (ER-alpha) signaling pathway using the BG1 cell line (AID 743079). Note: nearly all actives have a fitted effect of over 20% in size. Note: potency is the fitted concentration of half-maximal effect.
A further experiment deals with Aromatase (Homo sapiens) (UniProt P11511). In words: qHTS assay to identify aromatase inhibitors (AID 743083). For activity, negative = inhibition: series mostly up to about 70 µM. Note: nearly all actives have a fitted effect of over 55% in size. Note: potency is the fitted concentration of half-maximal effect.
A short description of experiment [9]: qHTS assay to identify small molecule antagonists of the thyroid receptor (TR) signaling pathway (AID 743065). For activity, negative = inhibition: series mostly up to about 70 µM. Note: nearly all actives have a fitted effect of over 55% in size. Note: potency is the fitted concentration of half-maximal effect. A digest of the protocol:
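Antagonism measured as loss of luciferase signal in GH3 cells stably carrying a TRE-luciferase reporter, co-treated with compound and T3 (1 nM final) for 23.5 h at 37 C. Viability was read in the same well by CellTiter-Fluor.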
% is set by controls: 0 for no effect and ±100 for the full control effect.

Estrogen receptor (Homo sapiens), sequence (P03372 whole entry, looked up): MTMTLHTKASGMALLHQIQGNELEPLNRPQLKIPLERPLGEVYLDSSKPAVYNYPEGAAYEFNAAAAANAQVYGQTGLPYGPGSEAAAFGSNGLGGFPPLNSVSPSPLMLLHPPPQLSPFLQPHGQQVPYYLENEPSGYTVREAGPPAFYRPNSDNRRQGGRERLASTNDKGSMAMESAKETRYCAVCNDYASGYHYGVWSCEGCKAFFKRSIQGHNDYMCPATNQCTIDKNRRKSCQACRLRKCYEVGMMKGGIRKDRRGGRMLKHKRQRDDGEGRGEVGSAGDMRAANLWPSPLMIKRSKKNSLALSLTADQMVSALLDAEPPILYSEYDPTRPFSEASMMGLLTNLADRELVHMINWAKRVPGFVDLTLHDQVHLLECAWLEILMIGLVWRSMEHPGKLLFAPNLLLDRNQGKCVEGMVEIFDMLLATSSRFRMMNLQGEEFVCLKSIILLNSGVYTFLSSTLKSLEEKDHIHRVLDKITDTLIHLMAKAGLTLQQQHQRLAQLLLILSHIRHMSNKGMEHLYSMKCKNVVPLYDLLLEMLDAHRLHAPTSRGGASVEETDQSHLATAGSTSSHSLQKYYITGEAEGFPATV
Aromatase (Homo sapiens), sequence (P11511 whole entry, looked up): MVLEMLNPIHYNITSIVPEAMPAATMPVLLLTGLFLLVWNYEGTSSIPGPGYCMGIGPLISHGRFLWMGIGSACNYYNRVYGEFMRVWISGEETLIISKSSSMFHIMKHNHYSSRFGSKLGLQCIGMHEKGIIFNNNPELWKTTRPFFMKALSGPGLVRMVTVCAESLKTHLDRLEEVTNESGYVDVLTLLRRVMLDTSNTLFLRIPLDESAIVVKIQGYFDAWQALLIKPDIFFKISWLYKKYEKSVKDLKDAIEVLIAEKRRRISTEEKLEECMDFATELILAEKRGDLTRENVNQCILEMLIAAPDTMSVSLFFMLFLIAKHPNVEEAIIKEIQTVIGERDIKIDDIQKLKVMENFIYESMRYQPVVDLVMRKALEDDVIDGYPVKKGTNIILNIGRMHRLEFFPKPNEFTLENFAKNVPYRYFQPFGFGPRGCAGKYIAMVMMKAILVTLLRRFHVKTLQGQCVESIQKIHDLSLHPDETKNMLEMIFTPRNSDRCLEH

For `Cc1cc([N+](=O)[O-])ccc1N`, the Potency result in [1], in experiment [2], in [3], in experiment [4] and in experiment [5] was “inactive” each time.
On to `CC(C)(C(=O)c1cccnc1)c1cccnc1`, for which the Potency entry in experiment [1], in [6], in [7], in [3], in experiment [8] and in experiment [4] was “inactive” each time. Further, the Potency entry (in [5]; with Aromatase (Homo sapiens)) was “inactive” throughout.
As to `CC(=O)OCCC(C)CC(C)(C)C` (stereo not drawn), the Potency result in experiment [9], in experiment [7], in [3], in experiment [8], in [4] and in [5] was “inactive” in each case. Besides, the Potency entry in the experiment with Aromatase (Homo sapiens) was “inactive”. Further, the Potency in experiment [2] was 24.3 µM (active).
Consider `C[C@@H]1C[C@H]2[C@@H]3CCC4=CC(=O)C=C[C@]4(C)[C@@]3(F)[C@@H](O)C[C@]2(C)[C@@]1(O)C(=O)COP(=O)(O)O`, for which the Potency entry (in experiment [9]; in experiment [2]; in [7]; in [3]; in experiment [5]; in the experiment with Aromatase (Homo sapiens)) was “inactive” each time.
Take `Cc1ccc2nc(N)[nH]c(=O)c2c1Sc1ccncc1`: the Potency in experiment [9] is 8.41 µM (active); in experiment [7] it was 3.01 µM (active); with Aromatase (Homo sapiens) it was 9.44 µM (active). The Potency result in [2] and in [5] was “inactive” each time.
With `Cc1ccc(N(CCO)CCO)cc1`, the Potency result in [9], in experiment [2], in experiment [6], in experiment [7], in experiment [3] and in [8] was “inactive” each time. Besides, the Potency result (in experiment [4]; in experiment [5]; with Aromatase (Homo sapiens)) was “inactive” in each case.
Consider `CCc1ccc(C)cc1`, for which the Potency result (in experiment [9]; in experiment [2]; in experiment [7]; in experiment [5]; with Aromatase (Homo sapiens)) was “inactive” each time.
Regarding `[Cl][Nd]([Cl])[Cl]`, the Potency entry in experiment [9], in experiment [2], in [6], in experiment [7], in experiment [3] and in [8] was “inactive” in each case. Further, the Potency result (in [4]; in [5]; with Aromatase (Homo sapiens)) was “inactive” in each case.
For `COc1cc(OC)c2ccc(=O)oc2c1`, the Potency entry in [9], in experiment [2], in experiment [6], in experiment [7], in experiment [3] and in experiment [8] was “inactive” throughout. The Potency result (in experiment [4]; with Aromatase (Homo sapiens)) was “inactive” throughout.
In the case of `CC1=C2[C@@H]([C@H](C)CC[C@H]2/C=C(\C)C(=O)O)[C@H](O)C1`, the Potency entry in experiment [9], in experiment [2], in experiment [7], in experiment [3], in experiment [8] and in experiment [4] was “inactive” in each case. Also, the Potency entry (in experiment [5]; in the experiment with Aromatase (Homo sapiens)) was “inactive” throughout.
Turning to `Nc1nc2ccc(OC(F)(F)F)cc2s1`, the Potency in experiment [9] was 21.1 µM (active); in [8], 5.96 µM (active). Also, the Potency entry (in experiment [2]; in experiment [6]; in experiment [7]; in [5]; in the experiment with Aromatase (Homo sapiens)) was “inactive” in each case.
On to `CSSc1ccoc1C`, for which the Potency entry (in experiment [9]; in experiment [2]; in [7]; in experiment [5]; in the experiment with Aromatase (Homo sapiens)) was “inactive” throughout.
`C=CC(=O)NC(C)C`: the Potency result in experiment [9], in experiment [2], in experiment [6], in experiment [7], in experiment [3] and in experiment [8] was “inactive” each time. Also, the Potency result (in [4]; in [5]; in the experiment with Aromatase (Homo sapiens)) was “inactive” in each case.
On to `O=S(=O)(O)CO`, for which the Potency result (in [9]; in experiment [2]; in [7]; in experiment [5]; with Aromatase (Homo sapiens)) was “inactive” in each case.
Consider `COC(C)(C)OC`, for which the Potency result in experiment [9], in [2], in [7], in [3], in experiment [8] and in experiment [4] was “inactive” in each case. For the same compound, the Potency result (in [5]; with Aromatase (Homo sapiens)) was “inactive” in each case.
Regarding `O=C1CC[C@@H](C(=O)O)N1`, the Potency result (in experiment [9]; in [2]; in experiment [7]; in experiment [5]; with Aromatase (Homo sapiens)) was “inactive” throughout.
As to `O=C1OC(=O)c2c(Br)c(Br)c(Br)c(Br)c21`, the Potency entry in [9], in experiment [2], in experiment [7] and in experiment [5] was “inactive” each time.
Consider `Cc1cn([C@H]2C[C@H](F)[C@@H](CO)O2)c(=O)[nH]c1=O`, for which the Potency entry in [9], in experiment [2], in experiment [7], in experiment [3], in [8] and in experiment [4] was “inactive” throughout. In addition, the Potency result (in experiment [5]; in the experiment with Aromatase (Homo sapiens)) was “inactive” in each case.
In the case of `CC(C(=O)O)c1ccc(C(=O)c2cccs2)cc1` (stereo not drawn), the Potency entry (in [9]; in experiment [2]; in experiment [7]; in experiment [5]; in the experiment with Aromatase (Homo sapiens)) was “inactive” each time.
As to `CC1=CC[C@@H]2C[C@H]1C2(C)C`, the Potency entry (in experiment [9]; in experiment [8]; in [5]; with Aromatase (Homo sapiens)) was “inactive” in each case. The activation is 0.116% [at 18 µM] in experiment [2] and -0.944% [at 14.9 µM] in [3]. Besides, the activity, negative = inhibition in experiment [6] was 12.8% [at 15 µM]. In experiment [7], the activity, negative = cytotoxicity is -16.5% [at 15 µM].
On to `O=C(c1ccccc1)c1ccc(O)cc1`, for which the Potency entry (in [9]; in experiment [2]; in experiment [7]; in experiment [5]; with Aromatase (Homo sapiens)) was “inactive” each time. The Potency in experiment [8] is 9.8 µM (active).
For the compound `CC(=O)c1ccc[nH]1`, the Potency entry in [9], in experiment [2], in experiment [7], in experiment [3], in experiment [8] and in experiment [5] was “inactive” each time. For the same compound, in the experiment with Aromatase (Homo sapiens), the Potency entry is “inactive”.
